Measurements taken from PubChem BioAssay (NCI).
The panel holds about 79,000 compounds, 15% with a hit somewhere; the sample as a whole holds those more often. Values without a mark were called inactive. The source made the active and inactive calls. Cut-off read from the data, not from the text of the source: active = growth inhibition above about 70%; inactive = the rest.

Key:
[1] = NCI Yeast Anticancer Drug Screen. Data for the rad50 strain (AID 155);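 note: 0% = growth of vehicle-only cultures of the same strain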; settings: S. cerevisiae rad50 strain growth inhibition; at 50.0 µM; stronger effect = higher value
Method in brief: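 Readout: growth inhibition relative to vehicle-treated cultures. Compound exposure was carried out in a genetically defined yeast strain deficient in DNA damage repair.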

[2] = NCI Yeast Anticancer Drug Screen. Data for the mec2-1 strain (AID 157); settings: S. cerevisiae mec2-1 strain, at 50.0 µM, stronger effect = higher value
Method in brief: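 Readout is yeast growth inhibition, normalised to vehicle-treated controls, in the mec2-1 strain exposed to compound.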

[3] = NCI Yeast Anticancer Drug Screen. Data for the sgs1 mgt1 strain (AID 161);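 note: 0% = growth of cultures given vehicle only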; settings: S. cerevisiae sgs1 mgt1 strain, at 50.0 µM, stronger effect = higher value
Method in brief: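 Yeast cells carrying a defined DNA-repair defect were exposed to test compounds. Growth inhibition was measured relative to vehicle-treated controls.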

[4] = NCI Yeast Anticancer Drug Screen. Data for the cln2 rad14 strain (AID 165);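 note: 0% = growth equal to vehicle treated cultures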; settings: S. cerevisiae cln2 rad14 strain, at 50.0 µM, stronger effect = higher value
Method in brief: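 Relative to vehicle controls, growth inhibition of compound-treated cln2 rad14 yeast was recorded.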

[5] = NCI Yeast Anticancer Drug Screen. Data for the bub3 strain (AID 167); settings: S. cerevisiae bub3 mutant strain, at 50.0 µM, stronger effect = higher value
Method in brief: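 Readout: yeast growth inhibition, expressed relative to vehicle-only wells. The test organism is a mutant strain from a panel with lesions in DNA repair or checkpoint genes.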

[6] = NCI Yeast Anticancer Drug Screen. Data for the mlh1 rad18 strain (AID 175); settings: S. cerevisiae mlh1 rad18 strain growth inhibition; at 50.0 µM; stronger effect = higher value
Method in brief: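 Test agents were incubated with a yeast strain of defined genotype (DNA damage repair defect). Inhibition of growth was derived by comparison with vehicle-exposed cultures.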

| Structure (SMILES) | growth inhibition [1] [%] | growth inhibition [2] [%] | growth inhibition [3] | growth inhibition [4] [%] | growth inhibition [5] [%] | growth inhibition [6] [%] |
| --- | --- | --- | --- | --- | --- | --- |
| C[n+]1ccccc1/C=C/C=C/c1ccccc1 | 0.45 | -13.1 | 1.4% | -17.3 | -6.1 | 1.9 |
| NC(=O)c1n[nH]n(-c2ccccc2)c1=O | -13.2 | -5.35 | -7.75% | 0.15 | -19.9 | 3.85 |
| NC(c1ccccc1)(c1ccccc1)c1ccccc1 | 20.1 | 2.9 | 43.9% | -9.8 | 19.4 | 11 |
| NC(=O)c1ncnc2nc[nH]c12 | -14.2 | -42.5 | -9% | -29.1 | -20.4 | -10.6 |
| CN1NC(c2ccccc2)NN(C)C1=S | -19.8 | -25.6 | -12% | -16.6 | -4.45 | 3.05 |
| O=C1C(c2[nH]c3ccc(F)cc3c2O)=Nc2ccc(F)cc21 | 8.7 | 10.9 | 22.9% | 9.4 | 0 | 19.1 |
| CC(=O)NC(Cc1ccccc1)C(=O)Nc1ccccc1C (stereo unspecified) | 9.1 | -18.3 | 14.8% | 10.6 | 7.75 | 7.35 |
| O=C(O)Cc1ccc(-c2ccccc2)[nH]1 | 3.35 | -14.7 | 3.25% | -25.8 | -17.1 | -12 |
| CN(C)C(=O)C1C2CCCC(CC2)C1C(=O)N(C)C (stereo unspecified) | 13.7 | 19.6 | 21.2% | 20.5 | 18 | 20.2 |
| CC(C)Nc1nc(N)nc(N)n1 | -11.1 | -17.6 | 2% | -20.1 | -17.6 | -5.2 |
| O=[N+]([O-])c1ccc(OCc2ccc(CBr)cc2)c(Cl)c1 | 4.1 | 29.6 | 15.4% | -13.7 | 16 | 22.5 |
| c1ccc2c(c1)nc(NC1CCCC1)c1[nH]c(C3CCCC3)nc12 | -26.1 | -36.6 | -56.9% | -10.3 | -29.2 | -50 |
| O=[N+]([O-])c1cc(Cl)cc2c1nc(NCCCO)c1ccccc12 | -0.8 | 7.35 | -0.3% | -7.95 | -7.65 | 27.9 |
| C=C(C#N)C1OCC2OC(C)(C)OC21 (stereo unspecified) | 3.7 | -4 | -0.35% | 12.3 | -4.8 | -25.9 |
| CCCC1CCCCC1O (stereo unspecified) | -9.55 | -38.8 | -24.4% | 7.15 | -24.2 | -6.95 |
| O=C1c2ccccc2C(=O)N1CNc1ccccc1Cl | 27.8 | 8.95 | 23.2% | 18.2 | 18.2 | 17.3 |
| CC(C)(C)c1cc(C(c2ccc3c(c2)OCO3)N2CCOCC2)c(O)c(C(C)(C)C)c1 (stereo unspecified) | 12.3 | -12.3 | -2.05% | 14.8 | 13.1 | 16.9 |
| Nc1nc(-c2ccccc2)cc(-c2ccc(F)cc2)c1-c1ccc(Cl)cc1 | 16.9 | -9.2 | 20.4% | 24.6 | -0.95 | -73.5 |
| C=Cn1c([N+](=O)[O-])cnc1/C=C/c1ccc(C(=O)OCCN2CCOCC2)cc1 | 68.8 | 16.4 | 78.3% (active) | 34.9 | -10.2 | 53 |
| CCOC(=O)C(NC(=S)Cc1ccccc1)C(=O)OCC | 10.1 | -2.85 | -4.8% | -5.7 | 9.75 | -0.35 |
| CC12C(=O)OC(=O)C1C1C=CC2C1 (stereo unspecified) | 20.2 | 6.15 | -18.2% | -64.5 | -0.35 | 5.05 |
